Source: PubChem BioAssay (NCATS)
Inconclusive results are not listed. Active and inactive are the calls of the source. Calls follow the shape of the dose curve; as a rule, active = well fitted inhibition curve with a large enough effect; inconclusive = small, poorly fitted or top-dose-only effect; inactive = flat fitted curve, though single readings scatter.

What was measured:
[1] = qHTS profiling for inhibitors of Plasmodium falciparum proliferation (AID 504749);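 also: 0% = DMSO vehicle and full inhibition = artemisinin control; nearly all actives have a fitted effect of over 60% in size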; settings: P. falciparum in erythrocytes, SYBR Green DNA, 72 h, at 28.7 µM (top of the series)
In short: (§1)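 Three-day growth assay of blood-stage parasites in erythrocytes (0.3% parasitemia, 2.5% hematocrit) at 37 C, 5% CO2, quantified by SYBR Green DNA staining after overnight detergent lysis.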

3D7 = assay: as above; settings: P. falciparum in erythrocytes, SYBR Green DNA, 72 h; series mostly up to 28.7 µM
In short: as §1

7G8 = assay: as above; settings: P. falciparum in erythrocytes, SYBR Green DNA, 72 h; series mostly up to 28.7 µM
In short: as §1

AA1029 = assay: as above; settings: P. falciparum in erythrocytes, SYBR Green DNA, 72 h; series mostly up to 28.7 µM
In short: as §1

AS120 = assay: as above; settings: P. falciparum in erythrocytes, SYBR Green DNA, 72 h; series mostly up to 28.7 µM
In short: as §1

ATS189 = assay: as above; settings: P. falciparum in erythrocytes, SYBR Green DNA, 72 h; series mostly up to 28.7 µM
In short: as §1

ATS95 = assay: as above; settings: P. falciparum in erythrocytes, SYBR Green DNA, 72 h; series mostly up to 28.7 µM
In short: as §1

C2A = assay: as above; settings: P. falciparum in erythrocytes, SYBR Green DNA, 72 h; series mostly up to 28.7 µM
In short: as §1

CP185 = assay: as above; settings: P. falciparum in erythrocytes, SYBR Green DNA, 72 h; series mostly up to 28.7 µM
In short: as §1

CP191 = assay: as above; settings: P. falciparum in erythrocytes, SYBR Green DNA, 72 h; series mostly up to 28.7 µM
In short: as §1

CP192 = assay: as above; settings: P. falciparum in erythrocytes, SYBR Green DNA, 72 h; series mostly up to 28.7 µM
In short: as §1

CP194 = assay: as above; settings: P. falciparum in erythrocytes, SYBR Green DNA, 72 h; series mostly up to 28.7 µM
In short: as §1

CP201 = assay: as above; settings: P. falciparum in erythrocytes, SYBR Green DNA, 72 h; series mostly up to 28.7 µM
In short: as §1

CP203 = assay: as above; settings: P. falciparum in erythrocytes, SYBR Green DNA, 72 h; series mostly up to 28.7 µM
In short: as §1

CP211 = assay: as above; settings: P. falciparum in erythrocytes, SYBR Green DNA, 72 h; series mostly up to 28.7 µM
In short: as §1

CP215 = assay: as above; settings: P. falciparum in erythrocytes, SYBR Green DNA, 72 h; series mostly up to 28.7 µM
In short: as §1

CP217 = assay: as above; settings: P. falciparum in erythrocytes, SYBR Green DNA, 72 h; series mostly up to 28.7 µM
In short: as §1

CP237 = assay: as above; settings: P. falciparum in erythrocytes, SYBR Green DNA, 72 h; series mostly up to 28.7 µM
In short: as §1

CP238 = assay: as above; settings: P. falciparum in erythrocytes, SYBR Green DNA, 72 h; series mostly up to 28.7 µM
In short: as §1

CP247 = assay: as above; settings: P. falciparum in erythrocytes, SYBR Green DNA, 72 h; series mostly up to 28.7 µM
In short: as §1

CCOc1ccc(NC(=S)Nc2ccc(OCC)cc2)cc1
inactive: activity, negative = inhibition ([1]; parasite line A) 1.76% | activity, negative = inhibition ([1]; parasite line B) -2.23% | Potency (3D7) | Potency (7G8) | Potency (AA1029) | Potency (AS120) | Potency (ATS189) | Potency (ATS95) | Potency (C2A) | Potency (CP185) | Potency (CP191) | Potency (CP192) | Potency (CP194) | Potency (CP201) | Potency (CP203) | Potency (CP211) | Potency (CP215) | Potency (CP217) | Potency (CP237) | Potency (CP238) | Potency (CP247)

Cc1c(Cl)cccc1Nc1ncccc1C(=O)O
inactive: activity, negative = inhibition ([1]; parasite line A) 15.4% | activity, negative = inhibition ([1]; parasite line B) 7.39% | Potency (3D7) | Potency (7G8) | Potency (AA1029) | Potency (AS120) | Potency (ATS189) | Potency (ATS95) | Potency (C2A) | Potency (CP185) | Potency (CP191) | Potency (CP192) | Potency (CP194) | Potency (CP201) | Potency (CP203) | Potency (CP211) | Potency (CP215) | Potency (CP217) | Potency (CP237) | Potency (CP238) | Potency (CP247)

OCC(O)CO
inactive: activity, negative = inhibition ([1]; parasite line A) 7.74% | activity, negative = inhibition ([1]; parasite line B) 7.55% | Potency (3D7) | Potency (7G8) | Potency (AA1029) | Potency (AS120) | Potency (ATS189) | Potency (ATS95) | Potency (C2A) | Potency (CP185) | Potency (CP191) | Potency (CP192) | Potency (CP194) | Potency (CP201) | Potency (CP203) | Potency (CP211) | Potency (CP215) | Potency (CP217) | Potency (CP237) | Potency (CP238) | Potency (CP247)

O=C(NNCS(=O)(=O)O)c1ccncc1
inactive: activity, negative = inhibition ([1]; parasite line A) 13.1% | activity, negative = inhibition ([1]; parasite line B) 6.08% | Potency (3D7) | Potency (7G8) | Potency (AA1029) | Potency (AS120) | Potency (ATS189) | Potency (ATS95) | Potency (C2A) | Potency (CP185) | Potency (CP191) | Potency (CP192) | Potency (CP194) | Potency (CP201) | Potency (CP203) | Potency (CP211) | Potency (CP215) | Potency (CP217) | Potency (CP237) | Potency (CP238) | Potency (CP247)

CCCCCCCCCCCC(=O)N(CCO)CCO
inactive: activity, negative = inhibition ([1]; parasite line A) -3.5% | activity, negative = inhibition ([1]; parasite line B) 9.6% | Potency (3D7) | Potency (7G8) | Potency (AA1029) | Potency (AS120) | Potency (ATS189) | Potency (ATS95) | Potency (C2A) | Potency (CP185) | Potency (CP191) | Potency (CP192) | Potency (CP194) | Potency (CP201) | Potency (CP203) | Potency (CP211) | Potency (CP215) | Potency (CP217) | Potency (CP237) | Potency (CP238) | Potency (CP247)

O=C(O)C1=C(CSc2nnnn2CS(=O)(=O)O)CS[C@@H]2[C@H](NC(=O)[C@H](O)c3ccccc3)C(=O)N12
inactive: activity, negative = inhibition ([1]; parasite line A) -7.54% | activity, negative = inhibition ([1]; parasite line B) 1.69% | Potency (3D7) | Potency (7G8) | Potency (AA1029) | Potency (AS120) | Potency (ATS189) | Potency (ATS95) | Potency (C2A) | Potency (CP185) | Potency (CP191) | Potency (CP192) | Potency (CP194) | Potency (CP201) | Potency (CP203) | Potency (CP211) | Potency (CP215) | Potency (CP217) | Potency (CP237) | Potency (CP238) | Potency (CP247)

Nc1nc(=O)n([C@@H]2CS[C@H](CO)O2)cc1F
inactive: activity, negative = inhibition ([1]; parasite line A) 2.36% | activity, negative = inhibition ([1]; parasite line B) 4.33% | Potency (3D7) | Potency (7G8) | Potency (AA1029) | Potency (AS120) | Potency (ATS189) | Potency (ATS95) | Potency (C2A) | Potency (CP185) | Potency (CP191) | Potency (CP192) | Potency (CP194) | Potency (CP201) | Potency (CP203) | Potency (CP211) | Potency (CP215) | Potency (CP217) | Potency (CP237) | Potency (CP238) | Potency (CP247)

CCC(O)c1ccccc1 (stereo not drawn)
inactive: activity, negative = inhibition ([1]; parasite line A) 5.27% | activity, negative = inhibition ([1]; parasite line B) 8.76% | Potency (3D7) | Potency (7G8) | Potency (AA1029) | Potency (AS120) | Potency (ATS189) | Potency (ATS95) | Potency (C2A) | Potency (CP185) | Potency (CP191) | Potency (CP192) | Potency (CP194) | Potency (CP201) | Potency (CP203) | Potency (CP211) | Potency (CP215) | Potency (CP217) | Potency (CP237) | Potency (CP238) | Potency (CP247)

CC(C)[C@H](N)C(=O)OCC(CO)OCn1cnc2c(=O)[nH]c(N)nc21 (stereo partly drawn)
inactive: activity, negative = inhibition ([1]; parasite line A) 14.7% | activity, negative = inhibition ([1]; parasite line B) 6.07% | Potency (3D7) | Potency (7G8) | Potency (AA1029) | Potency (AS120) | Potency (ATS189) | Potency (ATS95) | Potency (C2A) | Potency (CP185) | Potency (CP191) | Potency (CP192) | Potency (CP194) | Potency (CP201) | Potency (CP203) | Potency (CP211) | Potency (CP215) | Potency (CP217) | Potency (CP237) | Potency (CP238) | Potency (CP247)

Cc1ncc(C[n+]2csc(CCOP(=O)(O)OP(=O)(O)O)c2C)c(N)n1
inactive: activity, negative = inhibition ([1]; parasite line A) -0.174% | activity, negative = inhibition ([1]; parasite line B) 5.83% | Potency (3D7) | Potency (7G8) | Potency (AA1029) | Potency (AS120) | Potency (ATS189) | Potency (ATS95) | Potency (C2A) | Potency (CP185) | Potency (CP191) | Potency (CP192) | Potency (CP194) | Potency (CP201) | Potency (CP203) | Potency (CP211) | Potency (CP215) | Potency (CP217) | Potency (CP237) | Potency (CP238) | Potency (CP247)

CN(CCO)CC(O)Cn1cnc2c1c(=O)n(C)c(=O)n2C (stereo not drawn) (tested in a mixture with another compound)
inactive: activity, negative = inhibition ([1]; parasite line A) 12.7% | activity, negative = inhibition ([1]; parasite line B) 12.8% | Potency (3D7) | Potency (7G8) | Potency (AA1029) | Potency (AS120) | Potency (ATS189) | Potency (ATS95) | Potency (C2A) | Potency (CP185) | Potency (CP191) | Potency (CP192) | Potency (CP194) | Potency (CP201) | Potency (CP203) | Potency (CP211) | Potency (CP215) | Potency (CP217) | Potency (CP237) | Potency (CP238) | Potency (CP247)

CC(=O)Nc1ccc(OC(C)=O)cc1
inactive: activity, negative = inhibition ([1]; parasite line A) 10.5% | activity, negative = inhibition ([1]; parasite line B) 11.7% | Potency (3D7) | Potency (7G8) | Potency (AA1029) | Potency (AS120) | Potency (ATS189) | Potency (ATS95) | Potency (C2A) | Potency (CP185) | Potency (CP191) | Potency (CP192) | Potency (CP194) | Potency (CP201) | Potency (CP203) | Potency (CP211) | Potency (CP215) | Potency (CP217) | Potency (CP237) | Potency (CP238) | Potency (CP247)

CCCCC[C@H](O)/C=C/[C@H]1[C@H](O)CC(=O)[C@@H]1C/C=C\CCCC(=O)O
inactive: activity, negative = inhibition ([1]; parasite line A) 7.21% | activity, negative = inhibition ([1]; parasite line B) 0.0897% | Potency (3D7) | Potency (7G8) | Potency (AA1029) | Potency (AS120) | Potency (ATS189) | Potency (ATS95) | Potency (C2A) | Potency (CP185) | Potency (CP191) | Potency (CP192) | Potency (CP194) | Potency (CP201) | Potency (CP203) | Potency (CP211) | Potency (CP215) | Potency (CP217) | Potency (CP237) | Potency (CP238) | Potency (CP247)
